# Results as given in PubChem BioAssay AID1259343 (VanderVen Lab, College of Veterinary Medicine, Cornell …, 2017).
# Among all 6,200 compounds or so, about 2,900 (47%) were called active. No stated cut-off is given here; in the data, active means inhibition above about 50%; inactive means the rest. So high a share suggests a set chosen from earlier hits. This is one part of the list.
# Assay: Mycobacterium tuberculosis growth inhibition, primary screen (AID 1259343)
# Details: inhibition: at 10 µM, active compounds read high; outcome: 10 uM
row,Compound,inhibition
1,CC(C)c1ccc(Nc2nnc(SCCO)s2)cc1,25.5% (inactive)
2,ClC1(Cl)CC1Cn1c(Cc2ccccc2)nc2ccccc21 (stereo not given),25.7% (inactive)
3,O=C(Nc1ccc(-c2nc3ccccc3o2)cc1)C1CCN(C(=O)C2CCCCO2)CC1 (stereo not given),34.5% (inactive)
4,O=C(Nc1ccc(-c2cscn2)cc1)C1CCCN(C(=O)c2cccs2)C1 (stereo not given),58.2% (active)
5,O=C(Sc1cccc2cccnc12)c1ccccc1Cl,92.5% (active)
6,CCOC(=O)COc1ccc2c(=O)c(-c3ccccc3)c(C)oc2c1,41.9% (inactive)
7,CC1(c2ccco2)NC(=S)N(c2ccccc2)N1 (stereo not given),76.4% (active)
8,CNC(=O)COc1ccc(-c2ccccc2Cl)cc1,72.2% (active)
9,CCc1ccc(CCOc2ccc(CC3SC(=O)NC3=O)cc2)nc1 (stereo not given),38.2% (inactive)
10,Cc1oc(-c2ccc(C(F)(F)F)cc2)nc1CN(C)CC1COc2ccccc2O1 (stereo not given),53.7% (active)
11,O=C(NCCC1=CCCCC1)c1c(O)nc2sccn2c1=O,83.9% (active)
12,O=S(=O)(/C=C/c1ccccc1)NC1CCCCC1,17% (inactive)
13,O=C(CCc1ccccc1)N1CCC(c2nc(-c3ccc(C(F)(F)F)cc3)no2)CC1,83.2% (active)
14,COc1ccccc1C=CC(=O)c1ccc(Cl)cc1,46.9% (inactive)
15,O=[N+]([O-])c1cc(S(=O)(=O)Nc2ccc(Br)cc2)ccc1Cl,66.2% (active)
16,Cc1ccc(-c2cc(C(=O)O)n[nH]2)s1,99.8% (active)
17,Cc1cc(=O)[nH]c(-n2nc(-c3cccs3)cc2NC(=O)c2cccs2)n1,98.9% (active)
18,COc1ccc2c(c1)OCc1c-2oc2cc(OC)ccc12,81.8% (active)
19,O=c1cnnc(SCc2ccc(C(F)(F)F)cc2)[nH]1,84.2% (active)
20,O=C1CC(NC(=O)C(F)(F)F)=NN1c1ccccc1,70.9% (active)

row,Compound,inhibition
1,CC(C)(C)OC(=O)NCC1CCCCN1C(=O)c1cc(-c2ccccc2F)on1 (stereo not given),14% (inactive)
2,CCOc1ccc(NC(=O)c2ccc(Br)s2)cc1,8.86% (inactive)
3,C=CCN(C(=O)c1ccc(-c2ccc3c(c2)OCCO3)s1)C1CCCCC1,45.7% (inactive)
4,COc1ccccc1OC(C)c1nc(Cc2cccc(C(F)(F)F)c2)no1 (stereo not given),36.2% (inactive)
5,Cc1cccc(COc2ccc3c(C4CC4)noc3n2)c1,56% (active)
6,Nc1nc(-c2ccc(F)cc2F)cs1,33.6% (inactive)
7,Nc1ccc2c(c1)C(=O)NCC2,61.7% (active)
8,O=C(NCCOc1cc(N2CCCCC2)ncn1)Nc1ccccc1Cl,56% (active)
9,CCCCNC(=O)c1c(O)nc2sccn2c1=O,33.8% (inactive)
10,CCSc1nnc(SCc2cccc(OC)n2)s1,90.4% (active)
11,O=S(=O)(Nc1ccc(N2CCCC2)c(F)c1)c1cc(F)cc(F)c1,56.4% (active)
12,CN=c1scc(-c2ccco2)n1N=Cc1c(O)ccc2ccccc12,54.4% (active)
13,CCc1ccc(C2C=C(c3ccc(F)cc3)Nc3nnnn32)cc1 (stereo not given),80.2% (active)
14,O=C(Nc1ccccc1-c1cn2c(CN3CCNCC3)csc2n1)c1cnc2ccccc2n1,74.8% (active)
15,CCOC(=O)Cc1cc(=O)n2[nH]c(-c3ccccc3)c(-c3ccccc3)c2n1,40.6% (inactive)
16,COc1ccc(NC(=O)c2ccsc2)cc1OC(F)F,54.8% (active)
17,Cc1cc(N)n(-c2cc(C(F)(F)F)ccc2Cl)n1,0.14% (inactive)
18,O=[N+]([O-])c1ccc(NN=CC2CCCCC2)cc1,97.8% (active)
19,FC(F)(F)c1ccc(-c2nc(CSc3nc4cc(Cl)ccc4o3)cs2)cc1,87.2% (active)
20,CC(C)c1ccc(-c2nnn(CC(=O)NC(C)(C)C)n2)cc1,4.54% (inactive)

row,Compound,inhibition
1,COc1ccc(NC(=O)c2ccc(-c3ccc(C(C)=O)cc3)o2)cn1,-28.8% (inactive)
2,COc1ccc(OCCSc2nnnn2C2CCCCC2)cc1,-35.2% (inactive)
3,O=C(c1cnn2ccccc12)N1CCCC(CCc2cccc(C(F)(F)F)c2)C1 (stereo not given),93.1% (active)
4,O=C(c1cc(COc2ccc(-n3cncn3)cc2)on1)N1CCCCO1,inactive
5,CC(=O)N[C@@H]1C[C@H](Cc2ccccc2)O[C@H](c2ccc(Cl)cc2)C1,61% (active)
6,Cc1ccc(C)c2c3c([nH]c12)-c1nonc1CC3,34.5% (inactive)
7,CCOc1ccc(C2=NCC(CSc3n[nH]c(N)n3)S2)cc1 (stereo not given),19.9% (inactive)
8,CCCc1ccc(C(O)c2ncc(-c3ccccc3)[nH]2)cc1 (stereo not given),36.8% (inactive)
9,CC(c1ccc(Cl)cc1)N(C)C(=O)c1ccc[nH]1 (stereo not given),-3.09% (inactive)
10,O=C(O)c1sc(Br)c(I)c1I,7.67% (inactive)
11,CCCc1cc(N2CC(C)CC(C)C2)n2nc3nc(C)cc(C)c3c2n1 (stereo not given),-1.46% (inactive)
12,CN(Cc1ccsc1)Cc1cc(-c2ccccc2)no1,53.4% (active)
13,Nc1nc2c3ccccc3nc(-c3ccccc3)n2n1,83.3% (active)
14,Fc1ccc(-c2nnn(Cc3ccccc3Br)n2)cc1,-14% (inactive)
15,Cc1cc(=O)[nH]c(-n2nc(C3CC3)cc2NC(=O)C23CC4CC(CC(C4)C2)C3)n1,99.1% (active)
16,COC(=O)c1c(N)sc2c1CCC(C(C)(C)C)C2 (stereo not given),-34.2% (inactive)
17,Cc1cnc(C)c(Nc2nc(C(N)Cc3ccc(Cl)cc3)cs2)n1 (stereo not given),78.6% (active)
18,COc1cccc(-n2cc(CN(C)Cc3cccc4nonc34)cn2)c1,83.4% (active)
19,CC(C)CCc1nc(Cn2c(C(F)(F)F)ccc(C(N)=O)c2=O)cs1,11.8% (inactive)
20,Cn1cc(Br)cc1C(=O)Nc1cc2c(cc1Cl)OCO2,88.7% (active)
